Source: PubChem
In the library only some 3.6% were active in any assay of this set; here they are far more common.
Pf apPOL inh: Pf-apPOL DNA polymerase inhibition | Recombinant Pf-apPOL, molecular beacon fluorescence, 1.5 h | inhibition, % at 10 µM | actives 0.25% (n = 210,000)
mHTT CaM bind: disrupts binding of mutant huntingtin to calmodulin; P42858; AlphaScreen His-mHTT/GST-CaM binding, luminescence; inhibition, % at 15 µM; actives 3.6% (n = 190,000)
Each line names hits and unclear results; the compound was inactive in the other large screens. Rule as the data show it: active = inhibition above about 50%; inactive = the rest.

CC(Sc1ccc(Cl)cc1)C(=O)NCc1cccnc1 (configuration not stated)	none
O=C(Nc1ccc(-n2nncc2C23CC4CC(CC(C4)C2)C3)cc1)c1cccs1	none
c1ccc(N=c2scc(-c3ccccc3)n2CCN2CCOCC2)cc1	none
C=CCc1ccccc1OCC(O)CN1CCCCC1 (configuration not stated)	none
Cc1cc(C)c(C#N)c(SCc2nc3cc([N+](=O)[O-])c([N+](=O)[O-])cc3[nH]2)n1	none
CC(NC(=O)c1cc2c(=O)n3ccccc3nc2n(C2CCCC2)c1=N)c1ccccc1 (configuration not stated)	none
CN1CCCN(C(=O)c2ccc3ncnc(N4CCCCC4)c3c2)CC1	none
COc1ccc(OC)c(NC(=O)c2oc(=O)c3ccccc3c2-c2ccccc2)c1	none
COc1ccc(OC)c(-c2cc3c([N+](=O)[O-])cc([N+](=O)[O-])cc3o2)c1	none
CCOC(=O)N1CCc2nc(NC(=O)c3nc4ccccc4s3)sc2C1	none
Cc1c(C(C)(C)C)sc(=NS(=O)(=O)c2cccc([N+](=O)[O-])c2)n1C	none
O=C(Cc1ccc(F)cc1)NCc1ccc2c(c1)OCO2	none
CCN(CC(=O)N1CCn2cccc2C1c1ccccc1C)C(=O)N(C)C (configuration not stated)	none
COc1ccc(CNC(=O)C(C)N(c2ccccc2)S(C)(=O)=O)cc1 (configuration not stated)	none
CC(=O)NC(c1ccccc1Cl)c1ccc2cccnc2c1O (configuration not stated)	mHTT CaM bind 100
CC(C)(C)c1cc(C(c2ccccc2O)N2CCOCC2)cc(C(C)(C)C)c1O (configuration not stated)	mHTT CaM bind 52
Cc1ccc(-c2ccc(N)cc2)o1	mHTT CaM bind 55
N=C1S/C(=C\c2ccc(-c3cccc(F)c3)o2)C(=O)N1c1nccs1	mHTT CaM bind 62
O=C1c2ccccc2C(=O)c2c1oc1c3c(ccc21)OCN(C1CCCC1)C3	mHTT CaM bind 78
CN1c2cc(F)ccc2C(=O)NC12CCN(C(=O)Nc1ccc3c(c1)OCO3)CC2	none
CC1(C)C2CCC1(CS(=O)(=O)NCC13CC4CC(CC(C4)C1)C3)C(=O)C2 (configuration not stated)	none (no result: Pf apPOL inh)
O=C(Cn1c(NCCO)nc2ccccc21)c1ccc([N+](=O)[O-])cc1	none
Cc1ccnc(NC(c2cc(C)ccc2O)c2ccc3cccnc3c2O)c1 (configuration not stated)	mHTT CaM bind 99.0
O=C(CSc1nc2c(sc3ccccc32)c(=O)n1-c1ccccc1)N1CCCC1	none
O=C(O)CC(C(=O)O)n1nc(-c2ccccc2)cc1-c1ccccc1 (configuration not stated)	Pf apPOL inh 96
COc1ccc(C(=O)NCCc2nc3ccccc3[nH]2)cc1OC	none
COc1ccc(C2/C=C\CN(C(=O)c3ccc(C)cc3)[C@@H](C)C(=O)N2Cc2ccc(F)cc2)cc1 (some centres not stated)	mHTT CaM bind 93
O=S(=O)(c1ccc(-c2csc(=Nc3ccccc3)n2CCO)cc1)N1CCCCC1	none
O=C(Nc1ccc(Nc2ccccc2)cc1)c1ccccc1F	none
O=C(/C=C/c1ccc2c(c1)OCO2)Nc1c2c(nn1-c1ccc([N+](=O)[O-])cc1)CSC2	none
CC(C)C[C@@H](CO)N1CCN(CCc2ccccc2)CCC1=O	none
CC1=C(C(=O)Nc2cc(C)ccn2)C(c2ccccc2C(F)(F)F)C2=C(CCCC2=O)N1 (configuration not stated)	none
CC1c2cccn2CCN1C(=O)Nc1ccc(Br)cc1 (configuration not stated)	none
Cc1cc(C)c(OCC(O)Cn2cnc3cc(C)c(C)cc32)c(C)c1 (configuration not stated)	mHTT CaM bind 85
Cc1ccc(S(=O)(=O)Nc2cccc3ccc(-n4nc(C)cc4C)nc23)cc1	Pf apPOL inh 60
COc1ccc(C2=NN(C(=O)CN(C)C(C)=O)C(c3ccc(C)cc3)C2)cc1 (configuration not stated)	none
CCOc1cc(/C=C2\C(=O)ON=C2C)cc(Br)c1OCc1ccc(C)cc1	mHTT CaM bind 89
O=C1CSC(N2CCOCC2)=N1	none (no result: mHTT CaM bind)
CCC(=O)NC(c1ccc(OC)cc1)c1ccc2cccnc2c1O (configuration not stated)	mHTT CaM bind 100
CCn1c(N2CCC(C(=O)N3CCN(c4ccccc4F)CC3)CC2)cc(=O)n(C)c1=O	mHTT CaM bind 62
CCN(C(=O)c1ccc(Br)cc1)c1ccccc1C	none
O=C(CSc1ncccn1)OCc1cc(-c2ccco2)on1	none
CC[C@H]1C(c2cccc(Cl)c2)=NN(c2ccccc2)[C@@H]1CO	mHTT CaM bind 75
CC(=O)Nc1ccc(-c2noc(C3CCCN(C(=O)c4cc5ccccc5[nH]4)C3)n2)cc1 (configuration not stated)	none
CS(=O)(=O)NCCNc1ccc([N+](=O)[O-])cc1Cl	none
COc1ccc(N2CC(c3nnc(NC(=O)Cc4ccccc4C)o3)CC2=O)cc1 (configuration not stated)	none
O=C(Oc1ccc2c(c1)OC(=Cc1ccncc1)C2=O)c1ccccc1	none
O=C(Cc1c[nH]c2ncccc12)NCc1ccccc1	none
COc1ccc(S(=O)(=O)Nc2cc3sc(=O)oc3c3ccccc23)cc1	mHTT CaM bind 100
Cc1nc(-c2ccccc2)nc2[nH]c(-c3ccccc3)cc(=O)c12	none
Cc1cc(C)cc(N2C(=O)CSC2c2ccc([N+](=O)[O-])cc2)c1 (configuration not stated)	none
